# Screening data as filed in PubChem BioAssay.
# Sampled rows, rich in hits. Any-hit rate of the full collection: about 2.4%.
# Pol kappa inh-1: DNA polymerase kappa (human) inhibition | Potency, µM (doses to about 107 µM), for the others: at the top dose activity, negative = inhibition, actives largely listed as inhibitors | 0.53% of 400,000 active | Q9UBT6 | AID 588579 | purified Pol kappa, fluorescent DNA synthesis assay, 10 min; further: potency means the concentration at half of the fitted maximal effect; on the % scale 0 is the no-effect control and ±100 the full control effect
#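 50 nM final substrate added after 15 min RT preincubation of 10 nM Pol kappa with compound; fluorescence read at 0 and 10 min.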
# Pol eta inh-1: DNA polymerase eta (human) inhibition | Q9Y253 | 1.2% of 390,000 active | Potency, µM (titrated, usually from 114 µM), for inactives: at the top dose activity change, negative = inhibition, actives largely listed as inhibitors | recombinant Pol eta, fluorescent DNA replication assay; further: potency means the concentration at half of the fitted maximal effect; on the % scale 0 is the no-effect control and ±100 the full control effect
#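 Pol eta (10 nM) was preincubated with compounds for 15 min at room temperature, after which fluorescent replication substrate (50 nM final) was added to start the reaction. Fluorescence was read kinetically at 0 and 10 min.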
# Pol iota inh: blocks human DNA polymerase iota activity. Q9UNA4. 1% of 390,000 active. Pol iota fluorescent replication assay, 10 min. Potency, µM (doses to about 115 µM), inactives show at the top dose activity, negative = inhibition, most hits filed as inhibitors; further: potency means the concentration at half of the fitted maximal effect
#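 Fluorescent replication assay read twice, at 0 min and 10 min after adding 50 nM (final) substrate. Enzyme (10 nM) and compounds were first incubated 15 min at room temperature; enzyme-free buffer wells were negative controls.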
# FEN1 inh: human FEN1 inhibition; P39748; Potency, µM (top dose mostly 114 µM), for inactives: top-dose activity change, negative = inhibition, actives largely listed as inhibitors; 0.35% of 390,000 active; Recombinant FEN1 flap cleavage, fluorescence, 15 min; further: potency means the concentration at half of the fitted maximal effect; on the % scale 0 is the no-effect control and ±100 the full control effect; nearly all actives have a fitted effect of over 65% in size
# Target sequence (P39748 whole entry, looked up): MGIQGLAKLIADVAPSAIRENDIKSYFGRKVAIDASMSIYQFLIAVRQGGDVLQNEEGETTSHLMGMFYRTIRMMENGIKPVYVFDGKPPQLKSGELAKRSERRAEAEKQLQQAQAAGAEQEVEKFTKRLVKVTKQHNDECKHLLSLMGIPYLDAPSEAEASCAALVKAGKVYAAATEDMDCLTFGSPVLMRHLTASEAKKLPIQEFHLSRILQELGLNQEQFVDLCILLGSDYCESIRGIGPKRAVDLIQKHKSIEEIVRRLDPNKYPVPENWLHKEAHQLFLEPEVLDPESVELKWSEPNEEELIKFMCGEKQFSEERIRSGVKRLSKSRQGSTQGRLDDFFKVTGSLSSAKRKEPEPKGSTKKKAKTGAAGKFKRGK
#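 With each library titrated from low to high concentration, compounds met 10 nM FEN1 for 15 min at room temperature before 50 nM substrate was added; readings at 0 and 15 min fed four-parameter Hill curve fits.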
# WRN inhibitor: blocks human WRN helicase; Q14191; AID 651768; 0.46% of 360,000 active; WRN helicase unwinding, fluorescent forked duplex, kinetic; Potency, µM (doses to about 114 µM), for the others: at the highest dose activity change, negative = inhibition, actives largely listed as inhibitors; further: potency means the concentration at half of the fitted maximal effect; on the % scale 0 is the no-effect control and ±100 the full control effect; nearly all actives have a fitted effect of over 55% in size
#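 Screening of the MLSMR collection measured strand separation of a quenched forked DNA duplex (100 nM) by 20 nM WRN with 2 mM ATP, all final. Compounds were preincubated with enzyme 15 min at room temperature.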
# POLB inh: inhibitors of human DNA polymerase beta. Pol beta primer extension/strand displacement, fluorescence kinetic. Potency, µM (highest dose often 114 µM), for the others: at the top dose activity change, negative = inhibition, actives largely listed as inhibitors. 1.3% of 340,000 active; further: potency means the concentration at half of the fitted maximal effect; on the % scale 0 is the no-effect control and ±100 the full control effect
#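 Enzyme-only controls used 10 nM Pol beta; buffer lacking enzyme served as negative control. Compound preincubated 15 min, then 50 nM substrate added; 0 and 10 min reads at room temperature.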
# GALK confirm: confirmation of human galactokinase (GALK) inhibitors | AID 2015 | shares compounds with Pol eta inh-1 | Potency, µM (titrated, usually from 115 µM), inactives show at the top dose activity, negative = inhibition, actives largely listed as inhibitors | purified GALK, Kinase-Glo ATP depletion luminescence | 70% of 150 active
# Redox cycling: counter-screen for GALK inhibitors: redox cycling H2O2 generation; shares compounds with Pol eta inh-1; Phenol red-HRP H2O2 redox cycling, absorbance 600 nm; Potency, µM (highest dose often 115 µM), for the others: top-dose activity change, negative = H2O2 signal, usual class: inhibitors; 40% of 150 active
# HEK293 viability: counter-screen for GALK inhibitors: HEK293 cell cytotoxicity | shares compounds with Pol eta inh-1 | HEK-293 viability, ATP luminescence (CellTiter-Glo), 24/48 h | Potency, µM (doses to about 46.1 µM), for inactives: top-dose activity change, negative = cytotoxicity, actives largely listed as inhibitors | 10% of 170 active | AID 2547; further: potency means the concentration at half of the fitted maximal effect; on the % scale 0 is the no-effect control and ±100 the full control effect
# Pol kappa inh-2: confirmation of human DNA polymerase kappa inhibitors; shares compounds with Pol eta inh-1; purified Pol-kappa, fluorescent strand-displacement substrate; Potency, µM, most hits filed as inhibitors; 76% of 920 active; AID 720501; further: potency means the concentration at half of the fitted maximal effect
# Pol eta inh-2: confirmation of human DNA polymerase eta inhibitors; 64% of 2,600 active; shares compounds with Pol eta inh-1; Pol eta primer extension, TAMRA/BHQ fluorescence, 10 min; Potency, µM, usual class: inhibitors; further: potency means the concentration at half of the fitted maximal effect
# Starred values were filed as active, the others as inactive; ? = inconclusive; / = no result shown; ! = not confirmed by another sample; [ ] = remark or other dose. The call rests on the fitted dose curve; in most records, active means well fitted curve in the direction sought with a large enough effect; inconclusive means small, poorly fitted or top-dose-only effect, or another doubt; inactive means no such curve, though single readings can be large; an effect the other way counts as inactive or inconclusive.
SMILES,Pol kappa inh-1,Pol eta inh-1,Pol iota inh,FEN1 inh,WRN inhibitor,POLB inh,Pol eta inh-2,others
O=C1C2C(c3ccccc3)CC=CC2C(c2cccc([N+](=O)[O-])c2)N1Cc1ccccc1 (stereo not drawn),-1%,/,-13%,12%,/,/,/,
C/C(N)=C(/C#N)C(=O)CSc1nnnn1-c1ccccc1,-13%,16µM*,?,5%,-22%,35µM*,27*,
Cc1ccc(-c2nc(CCN3C(=O)c4ccccc4C3=O)cs2)cc1,-10%,-4%,-7%,?,-3%,38%,/,
Cc1cccc(N2CCN(C(=O)Cn3nc(C)n4cccc4c3=O)CC2C)c1 (stereo not drawn),-8%,-23%,11%,9%,0%,1%,/,
Cn1c(=O)[nH]c2nc[nH]c2c1=O,-19%,-11%,-5%,-9%,-2%,/,/,
CC(OC(=O)c1ccc(S(=O)(=O)NCc2ccco2)cc1)C(=O)Nc1ccc(Cl)cn1 (stereo not drawn),-19%,?,?,-6%,-34%,?,67*,
COC(=O)C1=C[C@@H](C(=O)OC)[C@@H]2C3=C(C(=O)[C@@]2(C)NC(=O)c2ccccc2)[C@H](C)[C@@H]2C(=O)N(Cc4ccccc4)C(=O)[C@@H]2[C@@H]3C1,-7%,/,19%,9%,/,/,/,
COc1ccc(C(=O)NNC(=O)Cc2coc3cc(OC)ccc23)cc1,?,20µM*,?,0%,-35%,/,?,
COc1ccc(C2=CC3=C(Br)C(=O)C(C)(OC(=O)c4cccs4)C(=O)C3=CO2)cc1 (stereo not drawn),?,40µM*,?,?,?,/,?,
Cc1cc(/C=C2\SC(=S)NC2=O)c(C)n1-c1cccc(O)c1,-18%,35µM*,?,-30%,?,45µM*,?,
O=C1C=C(N(CCO)Cc2ccccc2)c2ccccc2C1=O,-13%,20µM*,4.5µM*,-18%,-5%,-17%,/,GALK confirm=12µM*;Redox cycling=6µM*;HEK293 viability=-2%
COc1ccc(OC)c(C2CC(=O)N(c3cccc(C)c3)C3=C2C(=O)OC3)c1 (stereo not drawn),-21%,-11%,-1%,-5%,/,-24%,/,
COc1ccc(Br)c(/C=N/NC(=O)COc2ccc(-c3ccccc3)cc2)c1,-2%,-6%,?,-8%,-17%,2%,/,
CCc1ccc(NS(=O)(=O)c2ccc3[nH]cc(C(=O)N(C)Cc4ccco4)c(=O)c3c2)cc1,-24%,89µM*,?,-21%,-19%[57.1 µM],45µM*!,?,
Cc1cc(=O)[nH]c2cc(N)ccc12,5%,/,72%,2%,/,/,/,
CCN1CCN(C(c2ccc(F)cc2)c2c(O)cc(C)n(CCOC)c2=O)CC1 (stereo not drawn),-5%[60.1 µM],-9%,22%,-5%,/,9%,/,
O=C1CC2(CCCC2)CC(=O)N1CCCCNCC1COc2ccccc2O1 (stereo not drawn),3%[19.4 µM],/,/,/,/,/,/,
COc1ccc(NC(=O)Nc2ccc(OCc3ccccc3)cc2)cn1,12%,-5%,35%,-5%,0%,-1%,/,
O=C(NCC(c1cccnc1)N1CCc2ccccc2C1)C(=O)Nc1cccc(Cl)c1 (stereo not drawn),-5%,-16%,8%,26%,/,0%,/,
CC(C)(C)OC(=O)NCCCCC1=CC2=CC(=O)C(C)(O)C(=O)C2=CO1 (stereo not drawn),79µM*,20µM*,50µM*,-21%,?,/,60*,
COc1ccc(C2=NN(C(=O)CCCC(=O)O)C(c3cn(-c4ccccc4)nc3-c3ccccc3)C2)cc1 (stereo not drawn),?,-20%,20µM*,-8%,0.3µM*,?,?,Pol kappa inh-2=0.38*
CCOc1ccc(Nc2nc(Cc3nnc(SCC(=O)O)o3)cs2)cc1,?,50µM*,?,-5%,-28%[57.1 µM],79µM*,?,
COC(=O)c1ccc(C)c(NC(=O)CCSc2ccc(C)cc2)c1,-6%,1%,20%,-14%,-7%,22%,/,
COc1cc(/C=C2\C(=O)ON=C2c2ccccc2)cc(Br)c1O,2%,45µM*,?,?,?,2%,/,GALK confirm=38µM*;Redox cycling=-2%;HEK293 viability=-17%
COc1ccc(-n2c(-c3ccc(C(C)(C)C)cc3)n[nH]c2=S)c(OC)c1,/,-13%,/,/,-3%,/,/,
SMILES,Pol kappa inh-1,Pol eta inh-1,Pol iota inh,FEN1 inh,WRN inhibitor,POLB inh,Pol eta inh-2,others
O=c1cc(-c2ccccc2)[nH]n1-c1ccccc1,6%,-14%,?,?,-1%,/,/,
Cc1nccc2oc(=O)c(NC(=O)c3ccc(Cl)cc3)cc12,2%,-17%,17%,1%,-3%,?,/,
O=c1c(-c2ccccc2)nc2cnc(N3CCNCC3)nc2n1-c1ccccc1,11%[60.1 µM],/,/,/,/,/,/,
CN1CCN(c2ncc3nc(-c4cc(F)cc(F)c4)c(=O)n(CCc4ccccc4)c3n2)CC1,5%[60.1 µM],/,/,/,/,/,/,
Cc1ccc(C(=O)N/C(=C\c2ccc(C)o2)C(=O)O)cc1,?,32µM*,-22%,11%,-10%,?,?,
CC(=O)c1cccc(NC(=O)CN2C(=O)C(=O)N(Cc3ccco3)C2=O)c1,?,14µM*,50µM*,-21%,-18%,/,?,
O=C(O)CCc1nnc(SCC(=O)Nc2ccc(Cl)c(C(F)(F)F)c2)[nH]c1=O,-10%,1%,0%,-8%,-18%,13%,/,GALK confirm=?;Redox cycling=2%;HEK293 viability=-8%
NC(=S)NCCCC(N)C(=O)O (stereo not drawn),/,-4%[57.1 µM],7%[58.9 µM],/,/,21%[57.1 µM],/,
CC(C)=CC(=O)OCC(=O)Nc1nc(C)c(Cl)cc1Cl,-9%,1%,2%,-4%,-2%,21%,/,
